About 83,000 compounds went through this panel and 20% of them were active in at least one assay; those are over-represented in the sample as a whole.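 Testing used 96-well plates and a 48-hour single-concentration exposure. Example: -40 means 40% of the starting cells died.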 Values without a mark were called inactive. Calls of active or inactive are those of the source. Rule for the calls: active = growth percent below 10; inactive = the rest.

The values below come from PubChem BioAssay (NCI).

Some test systems named below: HCT-15 colon; HT29 colon; SNB-75 CNS; SNB-19 CNS; U251 CNS; PC-3 prostate; UACC-62 melanoma; LOX IMVI melanoma; SK-MEL-28 melanoma.
Common to all, as to assay: NCI-60 one-dose screen, 48 h (100 = growth as untreated, 0 = no growth, -100 = all killed)
What all share (settings): 10 µM unless noted

With `COc1cc2c(cc1OC)C(Sc1ccc(SC)cc1)c1c(nc(N)c(C#N)c1N)O2` (stereo not drawn), the growth is -71.5% (active) with HCT-15 colon; -55.2% (active) in the experiment on HT29 colon; -54.5% (active) in the experiment with SNB-75 CNS; -77.9% (active) in the experiment on SNB-19 CNS; -99.3% (active) with U251 CNS; -75.8% (active) with PC-3 prostate. Moreover, the growth in the experiment on UACC-62 melanoma is -61.3% (active); in the experiment on LOX IMVI melanoma, -96.3% (active); in the experiment on SK-MEL-28 melanoma, -55.5% (active).

For `COc1cc(-c2nn(-c3ccc(C)cc3)cc2C(=O)O)ccc1O`, the growth with HCT-15 colon was 99.4%; with HT29 colon, 107%; in the experiment on SNB-75 CNS, 87.5%; with SNB-19 CNS, 97.7%; in the experiment on U251 CNS, 108%; in the experiment with PC-3 prostate it was 91%. Moreover, the growth with UACC-62 melanoma is 96.1%; in the experiment with LOX IMVI melanoma, 86%; with SK-MEL-28 melanoma, 104%.

`O=C(O)c1c(=O)cccc2ssc12`: the growth in the experiment on HCT-15 colon was 4.16% (active); in the experiment with HT29 colon, -48.6% (active); with SNB-75 CNS, 26.9%; in the experiment with SNB-19 CNS, -74.4% (active); with U251 CNS, -91.9% (active); in the experiment with PC-3 prostate it was -19.3% (active). Also, the results for the growth in the experiment with UACC-62 melanoma, in the experiment on LOX IMVI melanoma and in the experiment with SK-MEL-28 melanoma were 14.3%, 1.04% (active) and 10.8%, respectively.

Turning to `Cc1cc(N2CCN(c3ccnc4cc(Cl)ccc34)CC2)nc(N2CCOCC2)n1`, the growth in the experiment with HCT-15 colon was 73.6%; in the experiment on HT29 colon, 67.6%; with SNB-75 CNS, 88.9%; with SNB-19 CNS it was 82.6%; in the experiment with U251 CNS, 93.9%; in the experiment on PC-3 prostate it was 51.9%. For the same compound, the values for the growth in the experiment on UACC-62 melanoma and with SK-MEL-28 melanoma were 84.3% and 104%, respectively.

With `COc1cc(Nc2cc(C)nc(N3CCN(c4ccnc5cc(Cl)ccc45)CC3)n2)cc(OC)c1`, the growth in the experiment with HCT-15 colon is 5.63% (active); in the experiment on HT29 colon, 3.4% (active); with SNB-75 CNS, 8.38% (active); in the experiment with SNB-19 CNS, 27.5%; in the experiment with U251 CNS, 9.56% (active); in the experiment with PC-3 prostate it was 22.8%. Further, the growth in the experiment on UACC-62 melanoma was -2.21% (active); with SK-MEL-28 melanoma, 44.5%.

For the compound `CC1C(/C=N/Nc2ccccc2)C(C#N)(C#N)C1(C#N)C#N` (stereo not drawn), the growth in the experiment on HCT-15 colon is 69.2%; in the experiment with HT29 colon, 97.6%; in the experiment on SNB-75 CNS it was 71.7%; in the experiment with SNB-19 CNS, 98.6%; in the experiment on U251 CNS it was 101%; with PC-3 prostate, 65.9%. Also, the figures for the growth with UACC-62 melanoma, in the experiment on LOX IMVI melanoma and in the experiment on SK-MEL-28 melanoma were 5.25% (active), 38.7% and 100%, respectively.

Consider `O=C1c2cc3c(cc2-c2c1c1ccc(F)cc1c(=O)n2C[C@H](O)[C@H](O)[C@H](O)CO)OCO3`, for which the growth was 0.724% (active) with HCT-15 colon; -4.15% (active) with HT29 colon; -36.9% (active) in the experiment on SNB-75 CNS; 2.14% (active) in the experiment with SNB-19 CNS; -22.4% (active) in the experiment on U251 CNS; 6.99% (active) with PC-3 prostate. Besides, the growth is -70.4% (active) in the experiment on UACC-62 melanoma and -30.6% (active) with SK-MEL-28 melanoma.

In the case of `COc1cc(C)c(C2C(C#N)=C(N)Oc3n[nH]c(-c4cccs4)c32)cc1C(C)C` (stereo not drawn), the growth was 96.2% with HCT-15 colon; 98.9% in the experiment on HT29 colon; 86.8% in the experiment with SNB-75 CNS; 103% in the experiment on SNB-19 CNS; 90.2% with U251 CNS; 95.3% in the experiment on PC-3 prostate. The growth was 96.1% in the experiment with UACC-62 melanoma, 98.6% in the experiment with LOX IMVI melanoma and 112% with SK-MEL-28 melanoma.

On to `Cc1cc(N2CCN(c3ccnc4cc(Cl)ccc34)CC2)nc(NC2CCCCC2)n1`, for which the growth is 3.54% (active) with HCT-15 colon; 6.72% (active) in the experiment with HT29 colon; 58.2% in the experiment with SNB-75 CNS; 56.6% in the experiment with SNB-19 CNS; 30.7% in the experiment with U251 CNS; 22.2% with PC-3 prostate. The results for the growth in the experiment with UACC-62 melanoma and with SK-MEL-28 melanoma were -48.7% (active) and 23.9%, respectively.

Take `COc1cc2c(cc1-c1c(C)noc1C)ncc1nc(C3CCOCC3)n([C@@H](C)COC(F)F)c12`: the growth with HCT-15 colon is 24.5%; in the experiment on HT29 colon it was 18.8%; in the experiment on SNB-75 CNS, 28.7%; in the experiment with SNB-19 CNS, 56.6%; in the experiment on U251 CNS, 53.3%; in the experiment on PC-3 prostate, 39.2%. Besides, the growth in the experiment on UACC-62 melanoma is 20.7%; with SK-MEL-28 melanoma, 53.5%.

On to `O=C1NC(=O)C(c2ccc(Cl)cc2Cl)N1` (stereo not drawn), for which the growth was 108% in the experiment on HCT-15 colon; 106% in the experiment with HT29 colon; 92.7% with SNB-75 CNS; 97.1% with SNB-19 CNS; 103% in the experiment with U251 CNS; 104% with PC-3 prostate. Besides, the growth was 97.7% in the experiment with UACC-62 melanoma, 104% in the experiment on LOX IMVI melanoma and 112% in the experiment on SK-MEL-28 melanoma.

Consider `CC(C)n1c(/C=C/[C@@H](O)C[C@@H](O)CC(=O)O)c(-c2ccc(F)cc2)c2ccccc21`, for which the growth was 50.6% in the experiment on HCT-15 colon; 75.9% in the experiment on HT29 colon; 29.9% in the experiment with SNB-75 CNS; 55.7% in the experiment with SNB-19 CNS; 15.9% in the experiment on U251 CNS; 26.5% in the experiment with PC-3 prostate. For the same compound, the values for the growth in the experiment on UACC-62 melanoma, in the experiment with LOX IMVI melanoma and with SK-MEL-28 melanoma were 16.3%, 5.69% (active) and 72.9%, respectively.

For `COC[C@H](C)n1c(C2CCOCC2)nc2cnc3cc(-c4c(C)noc4C)c(OC)cc3c21`, the growth in the experiment with HCT-15 colon was 34.6%; with HT29 colon, 23.4%; in the experiment with SNB-75 CNS it was 31.2%; with SNB-19 CNS it was 64.8%; with U251 CNS it was 54.1%; in the experiment with PC-3 prostate, 44.8%. For the same compound, the growth is 31.7% in the experiment on UACC-62 melanoma and 59% in the experiment on SK-MEL-28 melanoma.

As to `N#CN1CCC[C@H]1C(=O)N1CCc2c(-c3[nH]nc4ncccc34)cccc21`, the growth in the experiment on HCT-15 colon was 7.65% (active); in the experiment on HT29 colon it was -53.9% (active); in the experiment on SNB-75 CNS, -16% (active); with SNB-19 CNS, 17.1%; in the experiment with U251 CNS it was -27.6% (active); in the experiment with PC-3 prostate, 21.6%. Further, the growth with UACC-62 melanoma is 7.64% (active); with LOX IMVI melanoma it was 4.55% (active); in the experiment with SK-MEL-28 melanoma it was 24.6%.

On to `CCOC(=O)C(C)(C#N)C1C=CCCC1` (stereo not drawn), for which the growth with HCT-15 colon was 91.3%; in the experiment on HT29 colon, 94.7%; in the experiment with SNB-75 CNS, 78.3%; in the experiment with SNB-19 CNS, 87.9%; in the experiment with U251 CNS it was 106%; in the experiment on PC-3 prostate it was 94.2%. Further, the values for the growth in the experiment with UACC-62 melanoma and with SK-MEL-28 melanoma were 97.7% and 96.2%, respectively.
